# Most compounds without a hit are left out; they make up all but 19% or so of the library.
# HT1080 IDH1KD tx – HT-1080 IDH1 knockdown cell toxicity (counter line). HT-1080 IDH1 knockdown viability, ATP luminescence, 48 h. Potency, µM (top dose mostly 46.1 µM), without a hit: top-dose activity, negative = toxicity, hits mostly cytotoxic. 360,000 compounds, 2% hits. AID 686971;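 further: potency means the concentration at half of the fitted maximal effect; 0% = DMSO wells and -100% = cell-free medium wells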
#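 In this qHTS, HT-1080 cells depleted of IDH1 are exposed for 48 h at 37 °C to compound titrations. Toxicity is scored from CellTiter-Glo luminescence, with DMSO as full viability and medium alone as none.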
# HT1080-NT tox – kills 2HG-producing HT-1080-NT fibrosarcoma cells | HT-1080-NT fibrosarcoma viability, CellTiter-Glo ATP luminescence, 48 h | Potency, µM (doses to about 46.1 µM), for the others: at the top dose activity, negative = less viability, usual class: cytotoxic | 360,000 compounds, 1.6% hits;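 further: NT is the 2HG producing partner of a matched IDH1 knockdown line; potency means the concentration at half of the fitted maximal effect; 0% = DMSO-treated cells and -100% = media-only wells without cells; nearly all actives have a fitted effect of over 55% in size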
#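 A 48-hour cytotoxicity screen used HT-1080-NT cells plated 2 hours before compound delivery. ATP-based CellTiter-Glo luminescence measured viability, normalized to DMSO and no-cell controls.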
# TDP1 cell CPT – growth inhibition of DT40 Tdp1-/-;hTDP1 cells with camptothecin (screen for TDP1 inhibitors); chicken DT40 Tdp1-/-;hTDP1 cells + 20 nM CPT, ATP luminescence, 48 h; Potency, µM (highest dose often 46.2 µM), for the others: at the highest dose activity change, negative = growth inhibition, actives largely listed as inhibitors; 420,000 compounds, 12% hits; AID 686979; further: potency means the concentration at half of the fitted maximal effect; nearly all actives have a fitted effect of over 55% in size
#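 Chicken DT40 Tdp1-/- cells complemented with human TDP1, 400 cells/well, exposed to compounds plus 20 nM camptothecin for at least 48 h at 37 C; viability read as ATP content by CellTiter-Glo luminescence.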
# ELG1 repair inh – blocks ELG1-dependent DNA repair in HEK293T cells; AID 504467; Potency, µM (top dose mostly 46.1 µM), for inactives: at the highest dose activity change, negative = inhibition, usual class: inhibitors; 330,000 compounds, 2.3% hits; HEK293T ELG1-luciferase reporter, luminescence, 16 h; DNA damage induced by 5-fluorouridine; further: potency means the concentration at half of the fitted maximal effect; nearly all actives have a fitted effect of over 55% in size
#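 In this reporter screen, reduction of luminescence relative to DMSO vehicle indicated activity. Compounds and 5-fluorouridine were added together to 2,000 cells per well, incubated for 16 hr at 37 °C, then developed with ONE-Glo.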
# DT40 TDP1 no CPT – qHTS for Inhibitors of human tyrosyl-DNA phosphodiesterase 1 (TDP1): qHTS in cells in absence of CPT | Potency, µM (doses to about 46.2 µM), inactives show at the highest dose activity change, negative = growth inhibition, actives largely listed as inhibitors | 420,000 compounds, 15% hits | DT40 Tdp1-/- hTDP1 cells, no CPT, ATP luminescence, 48 h; further: potency means the concentration at half of the fitted maximal effect; nearly all actives have a fitted effect of over 55% in size
#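 Readout: luminescence from CellTiter-Glo after 30 min in the dark at RT. Cells: DT40 Tdp1-/- with stable hTDP1, 400/well. Exposure: compounds alone, ≥48 hr, 37 °C.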
# IL1B secr inh – inhibitors of inflammasome signaling (IL-1 beta secretion); 360,000 compounds, 4.7% hits; THP-1 LPS/ATP IL-1B secretion, AlphaLISA, 16 h; stronger effect = lower value; activity change, % at 57.5 µM; in the data active means activity change below about -50%; inconclusive means mostly about -30% to -49%
#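 Secreted IL-1B measured by AlphaLISA bead assay after 16 h compound exposure of THP-1 cells; compounds (final up to 57.5 uM) added 1 h before LPS (250 ng/mL) and ATP (1.25 mM) stimulation; lower signal means less secretion.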
# Starred values were filed as active, the others as inactive; ? = inconclusive; / = not tested or not shown; ! = repeats disagree; [ ] = dose if it differs, or a comment. Unless noted, the call rests on the fitted dose curve; in most records, active means well fitted curve in the direction sought with a large enough effect; inconclusive means small, poorly fitted or top-dose-only effect, or another doubt; inactive means no such curve, though single readings can be large; an effect the other way counts as inactive or inconclusive. Unless noted, on the % scale 0 is the no-effect control and ±100 the full control effect.
SMILES,HT1080 IDH1KD tx,HT1080-NT tox,TDP1 cell CPT,ELG1 repair inh,DT40 TDP1 no CPT,IL1B secr inh
CCN(CC)S(=O)(=O)c1cc(C(=O)Nc2cc(C)on2)c(Cl)cc1Cl,?,-25.8%,?,-7.8%,?,-94.3*
Cc1ccc(S(=O)(=O)c2nc(-c3ccccc3)oc2N2CCN(c3ccccc3)CC2)cc1,/,/,16.4µM*,/,20.6µM*,/
COC(=O)c1ccc(Nc2nc(C)cc(=O)[nH]2)cc1,-0.1%,12.0%,0.6%,24.9%,-11.1%,70.0
Cc1ccc(S(=O)(=O)NCC(=O)N2CCN(c3ccc(F)cc3)CC2)cc1,0.9%,8.6%,-4.0%,-2.6%,-7.7%,-8.3
CC(=O)N1CCC(N(Cc2ccco2)C(=O)Nc2cccc(C)c2)CC1,/,/,0.6%,/,?,/
Cc1ccc2nc(-c3cccc(SC4CCCCC4)c3)c(NC3CCCCC3)n2c1,-0.8%,-1.1%,20.6µM*,?,16.4µM*,10.0
CC1CCN(Cc2nc3c(c(=O)n(C)c(=O)n3C)n2CCCc2ccccc2)CC1,11.5%,-0.1%,?,-0.6%,16.4µM*,-6.2
COc1cc(SC)ccc1C(=O)N1CCn2c3c(c4cc(C)ccc42)CCCC31 (configuration not stated),/,/,-2.5%,/,?,/
CCCCCCCCCCCCC/C=C\[C@@H](O)[C@H](CO)NC(C)=O,/,/,15.2%,/,?,/
COc1ccc(S(=O)(=O)N2CCN(C(=O)c3cc(C)nc4ccccc34)CC2)cc1OC,3.7%,1.1%,-6.7%,-8.2%,10.0%,24.2
C=CCn1c(SCC#N)nc2cc(Cl)ccc2c1=O,/,/,?,/,12.6µM*,/
O=C1Cc2cc(S(=O)(=O)N3CCNCC3)ccc2N1,11.7%,7.1%,-14.3%,1.8%,-17.1%,20.9
CCN(C(=O)c1cc2c(=O)oc3ccc(C)cc3c2s1)c1ccccc1F,/,/,?,/,20.6µM*,/
O=C(CCc1ccccc1)NC(=S)Nc1ccc(S(=O)(=O)N2CCOCC2)cc1,-27.0%,-10.2%,?,?,16.4µM*,2.1
CCOc1ccc(N(CC)S(=O)(=O)c2cc(Br)cc3c2N(C(C)=O)C(C)C3)cc1 (configuration not stated),/,/,20.6µM*,/,7.31µM*,/
O=C(/C=C/c1ccccc1)OCCN=C1NS(=O)(=O)c2ccccc21,-6.8%,-11.5%,?,2.2%,?,0.0
O=C(NCCCn1ccnc1)c1ccccc1Cl,1.6%,-0.6%,2.4%,-8.0%,-1.7%,2.1
CCOC(=O)C1=C(C)N(c2ccc(OC)cc2)C(=O)/C1=C\c1cccs1,-2.1%,-5.5%,?,20.6µM*,?,-59.9*
O=c1c2ccccc2n2nnnc2n1-c1ccccc1,6.9%,14.1%,3.7%,/,-15.4%,16.0
O=C1C(NS(=O)(=O)c2cccs2)=C(N2CCN(c3cccc(Cl)c3)CC2)C(=O)c2ccccc21,3.2%,-0.2%,20.6µM*,-18.3%,23.1µM*,-12.6
O=C(CSc1nnc(-c2cccnc2)o1)Nc1ccccc1F,-2.8%,-3.4%,-18.7%,?,?,-1.4
C[C@@H](C(=O)NCC1CC1)[C@H]1C[C@]1(C)[C@H](NC(=O)OCc1ccccc1)c1ccccc1,2.1%,0.0%,25.9µM*,?,?,-5.4
CCc1cccc(N(C(=O)c2csnn2)C(C(=O)NC2CCCCC2)c2ccncc2)c1 (configuration not stated),0.3%,3.4%,-6.0%,5.3%,-12.1%,-4.8
COC(=O)C1=C(C)N(c2ccc(C)cc2)/C(=C/c2cccs2)C1=O,8.4%,-0.7%,?,?,25.9µM*,-2.3
O=Cc1ccc(OCc2nnc(-c3ccccc3Br)o2)cc1,0.0%,-1.2%,8.5%,?,-10.3%,27.2
SMILES,HT1080 IDH1KD tx,HT1080-NT tox,TDP1 cell CPT,ELG1 repair inh,DT40 TDP1 no CPT,IL1B secr inh
CCOCc1c(C(=O)N2CCN(CCOc3ccc(Cl)cc3)CC2)oc2ccccc12,-24.4%,?,?,-25.1%,14.6µM*,?
Cc1c(C(C)C)c(=O)n(-c2ccc(S(=O)(=O)NC3CC3)cc2)n1C,25.6%,7.6%,-5.3%,?,10.3µM*,25.7
CCc1[nH]nc(C(=O)N2CCCC(N3CCN(c4ccccc4C)CC3)C2)c1C (configuration not stated),-1.6%,-4.1%,16.4µM*,-8.1%,?,-17.2
COc1ccc(C2=CC(c3ccc(F)cc3)n3nnnc3N2)cc1 (configuration not stated),4.2%[9.24 µM],5.7%,?,3.7%,18.4µM*,?
O=C(OCc1csc(-c2ccccc2)n1)c1ccccc1O,10.4%,4.2%,16.1%,?,5.5%,-7.9
CCN(CC)C(=O)Cn1c(=O)n(Cc2ccc(C(=O)NCc3ccc(C)cc3)cc2)c(=O)c2ccccc21,/,/,?,/,-24.4%,/
CSc1c(-c2ccccn2)c(N)nn1C(=O)C1CCC1,11.1%,10.9%,?,-10.1%,?,1.5
COc1ccc(-c2cc(C(=O)Nc3ccc(O)cc3)c3ccccc3n2)cc1OC,-29.1%,?,10.3µM*,?,1.46µM*,-25.4
Cc1ccc(C(=O)CCC(=O)OCC(=O)N(CC(C)C)c2c(N)n(Cc3ccccc3)c(=O)[nH]c2=O)cc1,-6.6%,-2.5%,-4.5%,-0.4%,-1.6%,-11.4
CC1CC(C)CN(c2ncc3c(n2)CC(c2ccccc2Cl)CC3=O)C1 (configuration not stated),9.5%,6.8%,?,-7.2%,20.6µM*,-8.7
Cn1c(SCC(=O)NCCc2ccccc2)ncc(C(=O)Nc2ccc(F)cc2)c1=O,0.5%,4.3%,?,28.7%,?,17.2
COc1cccc(C(=O)COc2ccc(NC(=O)c3cccs3)cc2)c1,-16.3%,-1.9%,?,14.6µM*,?,-6.7
COCc1nnc(NC(=O)c2ccc(S(=O)(=O)N3CCCc4ccccc43)cc2)o1,20.6µM*,14.6µM*,23.1µM*,16.4µM*,?,105.3
Cc1ccc(CN2CCOc3ccc(CN4CCN(CCO)CC4)cc3C2)s1,/,/,10.4%,/,-14.5%,/
CC(=O)c1cccc(-c2ccnc3c2CC(C(=O)Nc2cccc(NS(C)(=O)=O)c2)O3)c1 (configuration not stated),18.4µM*,?,14.6µM*,/,9.2µM*,-9.6
COCCn1c(C)cc(C2=NNC(=Nc3ccccc3)SC2)c1C,-2.4%,-4.1%,22.4µM*,?,15.8µM*,4.3
